One test addresses Actin, cytoplasmic 1 (UniProt P60709). The experiment in a line: cross-linking mass spectrometry.
Another test concerns the target Histone H2B type 1-N (UniProt Q99877). In words: cross-linking mass spectrometry.
In the next test the target is Alpha-enolase (UniProt P06733). The experiment in a line: cross-linking mass spectrometry.
Test [1] concerns the target Heat shock cognate 71 kDa protein (UniProt P11142). The experiment in a line: cross-linking mass spectrometry.
For test [2], the target named is Heterogeneous nuclear ribonucleoprotein U (UniProt Q00839). In words: cross-linking mass spectrometry.
Heterogeneous nuclear ribonucleoprotein U, sequence (Q00839 whole entry): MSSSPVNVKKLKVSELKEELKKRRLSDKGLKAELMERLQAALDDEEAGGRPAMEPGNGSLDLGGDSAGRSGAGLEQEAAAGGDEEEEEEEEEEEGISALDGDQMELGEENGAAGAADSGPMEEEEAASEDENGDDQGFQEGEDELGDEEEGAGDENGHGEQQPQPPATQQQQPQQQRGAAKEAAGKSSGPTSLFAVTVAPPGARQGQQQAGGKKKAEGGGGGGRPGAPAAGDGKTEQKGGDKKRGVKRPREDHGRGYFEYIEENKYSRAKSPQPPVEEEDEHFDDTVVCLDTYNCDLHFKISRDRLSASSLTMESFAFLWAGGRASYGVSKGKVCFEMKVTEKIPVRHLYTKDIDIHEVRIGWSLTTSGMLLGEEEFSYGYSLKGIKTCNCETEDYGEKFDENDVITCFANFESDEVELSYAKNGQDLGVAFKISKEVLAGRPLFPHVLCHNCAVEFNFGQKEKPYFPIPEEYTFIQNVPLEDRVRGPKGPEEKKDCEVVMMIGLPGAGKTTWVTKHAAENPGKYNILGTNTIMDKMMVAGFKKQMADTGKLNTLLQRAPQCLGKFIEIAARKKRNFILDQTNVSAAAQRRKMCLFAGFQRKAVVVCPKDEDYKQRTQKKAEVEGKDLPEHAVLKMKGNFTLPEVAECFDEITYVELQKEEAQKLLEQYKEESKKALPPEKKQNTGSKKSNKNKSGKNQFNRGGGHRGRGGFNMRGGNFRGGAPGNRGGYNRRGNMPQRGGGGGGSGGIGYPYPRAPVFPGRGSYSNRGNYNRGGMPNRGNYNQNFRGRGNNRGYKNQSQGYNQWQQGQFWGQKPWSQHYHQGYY
The target of test [3] is Protein disulfide-isomerase A6 (UniProt Q15084). In words: cross-link between two proteins; cross-linking mass spectrometry.
Protein disulfide-isomerase A6, sequence (Q15084 whole entry): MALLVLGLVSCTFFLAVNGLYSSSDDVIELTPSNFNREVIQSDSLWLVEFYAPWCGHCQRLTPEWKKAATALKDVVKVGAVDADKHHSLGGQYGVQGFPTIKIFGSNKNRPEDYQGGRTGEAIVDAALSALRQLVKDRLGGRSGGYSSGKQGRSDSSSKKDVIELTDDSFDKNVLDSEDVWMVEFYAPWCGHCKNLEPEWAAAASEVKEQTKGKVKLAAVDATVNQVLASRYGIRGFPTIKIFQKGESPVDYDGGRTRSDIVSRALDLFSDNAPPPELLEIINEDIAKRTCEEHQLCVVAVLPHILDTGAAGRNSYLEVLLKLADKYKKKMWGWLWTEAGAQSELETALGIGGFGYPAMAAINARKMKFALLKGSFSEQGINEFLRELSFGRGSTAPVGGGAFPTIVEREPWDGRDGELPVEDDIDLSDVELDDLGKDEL
The target in test [4] is Voltage-gated monoatomic cation channel TMEM109 (UniProt Q9BVC6). The description is as above.
Voltage-gated monoatomic cation channel TMEM109, sequence (Q9BVC6 whole entry): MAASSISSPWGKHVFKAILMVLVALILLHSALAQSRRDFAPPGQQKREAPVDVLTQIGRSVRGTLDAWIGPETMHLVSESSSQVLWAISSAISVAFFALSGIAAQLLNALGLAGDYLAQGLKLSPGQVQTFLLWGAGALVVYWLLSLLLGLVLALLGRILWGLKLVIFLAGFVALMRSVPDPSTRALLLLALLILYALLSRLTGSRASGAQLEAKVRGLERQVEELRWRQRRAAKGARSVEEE
Another test has as its target CD44 antigen (UniProt P16070). The experiment in a line: cross-link between two proteins; affinity purification or IP with mass spectrometry; cross-linking mass spectrometry.

Alpha-enolase, sequence (P06733 whole entry): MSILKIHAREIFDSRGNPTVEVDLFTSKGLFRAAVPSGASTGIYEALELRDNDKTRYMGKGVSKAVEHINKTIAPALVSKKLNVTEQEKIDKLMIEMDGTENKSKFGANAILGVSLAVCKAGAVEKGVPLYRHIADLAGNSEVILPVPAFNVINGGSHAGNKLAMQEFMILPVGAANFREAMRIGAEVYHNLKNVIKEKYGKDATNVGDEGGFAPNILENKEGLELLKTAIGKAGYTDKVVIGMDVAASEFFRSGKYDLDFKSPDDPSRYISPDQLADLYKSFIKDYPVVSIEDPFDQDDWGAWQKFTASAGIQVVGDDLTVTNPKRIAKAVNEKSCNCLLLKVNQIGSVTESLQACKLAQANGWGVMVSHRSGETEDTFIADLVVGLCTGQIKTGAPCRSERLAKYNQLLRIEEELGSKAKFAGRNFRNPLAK
Glyceraldehyde-3-phosphate dehydrogenase, P04406, sequence (P04406 whole entry): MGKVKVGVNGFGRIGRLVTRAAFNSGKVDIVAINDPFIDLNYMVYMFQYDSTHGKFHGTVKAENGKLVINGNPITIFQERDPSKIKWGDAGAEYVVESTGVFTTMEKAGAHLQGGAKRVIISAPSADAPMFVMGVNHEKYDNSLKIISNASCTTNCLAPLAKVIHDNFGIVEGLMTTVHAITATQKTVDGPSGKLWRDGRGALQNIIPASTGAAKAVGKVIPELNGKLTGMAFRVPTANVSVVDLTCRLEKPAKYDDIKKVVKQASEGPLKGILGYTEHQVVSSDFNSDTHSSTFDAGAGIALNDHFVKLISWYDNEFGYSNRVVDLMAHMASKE
Protein disulfide-isomerase, P07237, sequence (P07237 whole entry): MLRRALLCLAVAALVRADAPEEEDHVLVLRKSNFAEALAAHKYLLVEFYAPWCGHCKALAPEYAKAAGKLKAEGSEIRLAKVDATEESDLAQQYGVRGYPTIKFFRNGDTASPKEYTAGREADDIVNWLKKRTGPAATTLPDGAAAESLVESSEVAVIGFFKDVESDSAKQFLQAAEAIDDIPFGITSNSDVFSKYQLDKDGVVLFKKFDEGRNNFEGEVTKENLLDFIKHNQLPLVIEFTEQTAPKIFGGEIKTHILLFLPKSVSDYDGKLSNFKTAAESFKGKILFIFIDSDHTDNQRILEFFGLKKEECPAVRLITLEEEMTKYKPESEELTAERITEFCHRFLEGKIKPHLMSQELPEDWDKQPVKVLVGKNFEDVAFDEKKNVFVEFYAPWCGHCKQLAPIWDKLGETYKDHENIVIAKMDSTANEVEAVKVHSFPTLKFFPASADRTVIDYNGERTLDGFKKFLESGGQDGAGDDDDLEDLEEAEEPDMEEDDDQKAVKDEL

For High mobility group protein B1, P09429, the “listed as a hit” value with Actin, cytoplasmic 1 is on record as “yes”; in the test with Histone H2B type 1-N, “yes”.
For “Glyceraldehyde-3-phosphate dehydrogenase, P04406”, the “listed as a hit” value with Alpha-enolase is reported as “yes”.
Regarding Tubulin beta chain, P07437, in test [1], the “listed as a hit” value is recorded as “yes”.
For the substance “Heterogeneous nuclear ribonucleoprotein A1, P09651”, in test [2], the “listed as a hit” value was “yes”.
Turning to Protein disulfide-isomerase, P07237, the “listed as a hit” value in test [3] was “yes”.
Turning to Transmembrane protein 43, Q9BTV4, in test [4], the “listed as a hit” value is “yes”.
Take Annexin A6, P08133: the “listed as a hit” value in the test with CD44 antigen is recorded as “yes”.

Source of the values: PMC12280212.
